Measurements: PubChem BioAssay (NCI)
Compounds without any hit were thinned out: in the full panel of roughly 79,000, 15% have a hit. Rule as the data show it: active = growth inhibition above about 70%; inactive = the rest.

What was measured:
[1] = NCI Yeast Anticancer Drug Screen. Data for the rad50 strain (AID 155);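 also: 0% = growth of vehicle-only cultures of the same strain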; settings: S. cerevisiae rad50 strain growth inhibition; at 50.0 µM; hits give high values
Method in brief: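 DNA repair mutant yeast, compound exposure, growth read-out; inhibition is taken relative to vehicle.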

[2] = NCI Yeast Anticancer Drug Screen. Data for the mec2-1 strain (AID 157); settings: S. cerevisiae mec2-1 strain, at 50.0 µM, hits give high values
Method in brief: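 Each compound was tested on mec2-1 yeast, a strain altered in DNA damage repair or cell cycle control. Growth inhibition is reported relative to vehicle.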

[3] = NCI Yeast Anticancer Drug Screen. Data for the sgs1 mgt1 strain (AID 161);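 also: 0% = growth of cultures given vehicle only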; settings: S. cerevisiae sgs1 mgt1 strain, at 50.0 µM, hits give high values
Method in brief: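 Mutant yeast exposed to compound; growth scored against vehicle-only wells.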

[4] = NCI Yeast Anticancer Drug Screen. Data for the cln2 rad14 strain (AID 165);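 also: 0% = growth equal to vehicle treated cultures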; settings: S. cerevisiae cln2 rad14 strain, at 50.0 µM, hits give high values
Method in brief: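 Test compounds were added to cln2 rad14 yeast cultures; inhibition of growth was then determined by comparison with vehicle treatment.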

[5] = NCI Yeast Anticancer Drug Screen. Data for the bub3 strain (AID 167); settings: S. cerevisiae bub3 mutant strain, at 50.0 µM, hits give high values
Method in brief: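 In this screen, a yeast mutant lacking normal mitotic checkpoint function is challenged with compound. Relative growth versus vehicle gives the inhibition value.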

[6] = NCI Yeast Anticancer Drug Screen. Data for the mlh1 rad18 strain (AID 175); settings: S. cerevisiae mlh1 rad18 strain growth inhibition; at 50.0 µM; hits give high values
Method in brief: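 Inhibition values reflect reduced growth of mutant yeast versus vehicle-treated controls following compound exposure; the mutations affect DNA damage repair.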

Measured: growth inhibition

C[C@@H]1O[C@]2(O)[C@@H]3CCCN3S(=O)(=O)CCN2C1=O
inactive: [1] 2.1% | [2] -21.6% | [3] -16.9% | [4] 17.7% | [5] -11.3% | [6] -17.1%

Cc1cc(/C=C2\SC(=S)NC2=O)cc(C)c1O
inactive: [1] 1.65% | [2] 0.8% | [3] 24.6% | [4] 13.1% | [5] 22.8% | [6] 13.7%

Nc1ccc(C(=O)O)cc1[N+](=O)[O-]
inactive: [1] -0.85% | [2] -4.65% | [3] -3.7% | [4] -14.6% | [5] 2.15% | [6] -1.5%

CCCCCC/C(C)=C/CCC(C)=O
inactive: [1] 12.4% | [2] 4.15% | [3] 14.8% | [4] 11.3% | [5] 4.7% | [6] -0.25%

O=C(Nc1ccc2c(c1)Cc1ccccc1-2)C(Cl)Cl
inactive: [1] 20.4% | [2] 1.95% | [3] 10.6% | [4] -7.85% | [5] 42.5% | [6] 14%

COc1ccccc1NC(=O)C(CC(C(=O)Nc1ccccc1OC)/C(C)=N/NC(=O)c1ccccc1O)/C(C)=N/NC(=O)c1ccccc1O (stereo unspecified)
inactive: [1] -27.8% | [2] -14.2% | [3] -28.2% | [4] 21.9% | [5] -3.55% | [6] -9.1%

Fc1ccc(/C=C/c2ccc(/C=C/c3ccc(F)cc3)nn2)cc1
inactive: [1] 18.4% | [2] -4.2% | [3] 7.8% | [4] -13.1% | [5] 5.15% | [6] -1.5%

[B]C(=O)NC(CC(C)C)C(=O)NCC(=O)NC1c2ccsc2C(=O)C1O (stereo unspecified) (tested in a mixture with another compound)
inactive: [1] -23.5% | [2] 3.95% | [3] -23.8% | [4] -8.45% | [5] 0% | [6] 2.05%

CCCCCCCC(NC(C)=O)(C(=O)OCC)C(=O)OCC
inactive: [1] -9.25% | [2] -19.1% | [3] -4.55% | [4] -29.9% | [5] 6.75% | [6] -28.8%

CC(C)c1ccc(OC(=N)c2ccccc2)cc1
inactive: [1] 1.5% | [2] -7.35% | [3] -9.45% | [4] -3.95% | [5] 7.85% | [6] 3.6%

O=S(=O)(O)c1cc(S(=O)(=O)O)c2c(N=Nc3cccc4ccccc34)c(O)ccc2c1
inactive: [1] 0.8% | [2] -9.25% | [3] -35.5% | [4] -18.1% | [5] -35.9% | [6] 1.55%

O=C1C=Cc2ccccc2/C1=C/c1nc(-c2ccc(Cl)cc2)oc1O
inactive: [1] -3.2% | [2] 7.05% | [3] -8.75% | [4] -1.2% | [5] 6.9% | [6] -13.3%

CCOC(=O)CNC(=O)C(Cc1cnc[nH]1)NC(=O)OCc1ccccc1 (stereo unspecified)
inactive: [1] -1.9% | [2] -13.6% | [3] -8.6% | [4] -14.6% | [5] -6.7% | [6] -3.7%

CSc1ccc2c(cc1=O)[C@@H](NC(C)=O)CCc1cc(O)c(O)c(O)c1-2
inactive: [1] 7.1% | [2] 12.3% | [3] 18.1% | [4] 4.85% | [5] 17.4% | [6] 22.8%

c1ccc(C2=NOC(c3ccccc3)N2C23CC4CC(CC(C4)C2)C3)cc1 (stereo unspecified)
inactive: [1] 2.9% | [2] 4.4% | [3] -17.5% | [4] 24.4% | [5] -13% | [6] 36.1%

FC(F)(F)C(F)(F)C(F)(F)c1nnnn1-c1ccccc1
inactive: [1] 10.8% | [2] -0.8% | [3] -17.1% | [4] 3.3% | [5] -13.3% | [6] -17.1%

Cc1cccc(N=N/C(=N\NC(=O)c2cc(Cl)ccc2O)c2ccc(N(CCC#N)CCC#N)cc2C)c1
inactive: [1] 13.7% | [2] -1% | [3] 19.7% | [4] 1.8% | [5] 13.8% | [6] -79.6%

O=C(O)C(=Cc1ccc(Br)cc1)C(=O)O
inactive: [1] 41.5% | [2] -25.8% | [3] 13.5% | [4] 20.8% | [5] 23.1% | [6] 31.9%

O=C1C(/C=N\C(=S)NCc2ccccc2)=C(O)c2ccccc21
inactive: [1] -31.9% | [2] -30.2% | [3] -27.1% | [4] 15.7% | [5] -3.45% | [6] -7.05%

O=C(NCO)NCOCn1c(=O)n(CO)c(=O)n(CO)c1=O
inactive: [1] 5.05% | [2] -22.6% | [3] -2.5% | [4] 29.9% | [5] 9.7% | [6] -15.9%

CC(C)NC(=O)OCc1c(COC(=O)NC(C)C)c(S(=O)(=O)c2ccccc2)n2c1CCC2
inactive: [1] 11.5% | [2] 1.5% | [3] -20.6% | [4] 4.7% | [5] 1.35% | [6] 25.6%
